Assay results: ChEMBL document CHEMBL4513216, “Probing the Open Global Health Chemical Diversity Library for Multistage-Active Starting Points for Next-Generation Antimalarials” (ACS Infect Dis, 2020)
The whole screen tested about 68,000 compounds, of which about 2,700 (4%) showed an effect of 50% or more. This excerpt belongs to a sample that is enriched for strong results.

Test system: Plasmodium berghei
Assay: Screen against P. berghei liver stage (PbLuc), transformed with Luciferase, at 2uM
Type: functional, HepG2
Conditions: tested at 2 uM

| SMILES | INHIBITION [%] |
| --- | --- |
| Cc1cccc(C(=O)N2CCC3(CC2)CC(c2cnn(C)c2)CO3)c1 (stereo not given) | 11.79 |
| O=C1CC(NCc2ccncc2)CN1Cc1cccc(F)c1 (stereo not given) | -12.82 |
| CCc1ncc(S(C)(=O)=O)c(C2CCCNC2)n1 (stereo not given) | 18.8 |
| COc1ccc(-c2cnc(CN3CCn4c(C)nnc4C3)o2)cc1 | -19.76 |
| CCCc1nnc(NC2CCN(C3CCOCC3)CC2)o1 | 45.66 |
| Cn1ccnc1CN1CCC2(CC1)CCN(Cc1ccoc1)C2 | -78.53 |
| Cc1nn(C)cc1CCC(=O)N1CCCC(n2cncn2)C1 (stereo not given) | 26.71 |
| CCc1cnc(CN(C(C)=O)C2CCN(CCc3cnn(C)c3)C2)o1 (stereo not given) | 1.61 |
| Cc1nc(N2CCC(O)(c3ccc(F)cc3)CC2)c2c(C)nn(C)c2n1 | 15.92 |
| O=C1NCCN1C1CCN(Cc2coc(-c3ccc(F)cc3)n2)CC1 | 17.31 |
| CN(C)CCN1CCC2(CCCN(C(=O)C3CCC3)C2)CC1 | -9.47 |
| N#Cc1ccc(CNCC2CCN(CCO)CC2)cc1 | 1.07 |
| Cc1cccc(C2CCCN2C(=O)CN(C)S(C)(=O)=O)c1C (stereo not given) | -73.81 |
| CC(C)NC(=O)[C@@]12CCO[C@@H]1CCN(Cc1ccc3c(c1)OCO3)C2 | 50.85 |
| COc1ccccc1Oc1ncccc1CNC(=O)[C@@H](N)[C@@H](C)O | -4.93 |
| O=C1CN(C(=O)CN(CC2CCC2)CC(F)(F)F)CCN1 | 19.92 |
| COC1(CNC(=O)c2ccoc2)CCSC1 (stereo not given) | 28.5 |
| COc1ncnc(N(C)C)c1NC(=O)Cc1cc(F)ccc1F | -73.79 |
| CC[C@@H]1N(Cc2nccs2)CCC[C@]12CCC(=O)N2C | 45.22 |
| Cc1nc(C)c(CN2CCOC[C@H](Oc3ccccc3)C2)s1 | 64.92 |
| CC[C@@H](CO)NC(=O)c1coc(COc2ccc(OC)cc2)n1 | 53.26 |
| C[C@@H]1CN(C(=O)CCc2nncn2C)CC[C@@]1(O)C1CCC1 | 12.43 |
| COCCN1CC[C@]2(CN(Cc3cccnc3)C[C@H]2C)C1=O | 49.07 |
| CC(=O)N[C@H]1CCN(C(=O)c2cc(Cn3cnc4ccccc43)[nH]n2)C1 | 60.71 |

| SMILES | INHIBITION [%] |
| --- | --- |
| O=C(N1CCOCC1)[C@@]12CCO[C@@H]1CCN(CC1CCCC1)C2 | -55.42 |
| O=C(NCCCn1ccnc1)N1CCCC1c1ccncc1 (stereo not given) | -1.27 |
| O=C(Nc1cnn(COc2ccc(F)cc2Cl)c1)C1CC1 | 25.24 |
| CN1C[C@@H](n2cnc(-c3ccccc3)c2-c2nccn2C)C[C@H]1C(=O)O | 28.07 |
| CN1C(=O)[C@@H]2CC[C@H]1CN(C(=O)Nc1cccc3ccccc13)C2 | -110.62 |
| CCS(=O)(=O)N1CCc2ccc(NC(=O)Nc3ccc(F)cc3F)cc21 | 36.98 |
| CC(C)[C@@H]1CN(C(=O)NCc2ccco2)C[C@H]1NS(=O)(=O)N(C)C | 28.95 |
| Cc1ccc(CN2Cc3c(C(=O)N4CCCC4)nn(C)c3C2)s1 | -64.97 |
| Cc1occc(=O)c1OCc1noc(C(=O)NC(C)C)n1 | 2.06 |
| CN(Cc1ccccc1)CC1(O)CCCN(CC(C)(C)C)C1=O (stereo not given) | 16.64 |
| Cc1nn(CC(=O)N(C)Cc2nncn2C(C)C)c(=O)c2ccccc12 | -0.47 |
| O=C([C@H]1C[C@H]2OCC[C@H]2N(C(=O)c2ccccn2)C1)N1CCCCO1 | 62.1 |
| CN(CC(=O)NC(C)(C)C)Cc1nc(-c2ccccc2)c[nH]1 | -20.91 |
| COC(=O)c1cccc(C(=O)N2CCN(c3cc(Cl)ccc3C)CC2)n1 | 18.76 |
| CNC(=O)c1cccnc1NCc1ccc(Cn2ccnc2)cc1 | 71.57 |
| CN1CCN2C(=O)N(C3CCOCC3)C[C@H]2C1 | 52.36 |
| CCOC(=O)CN(C)C1CCc2ccccc21 (stereo not given) | 44.71 |
| Cc1nn(C)c(C)c1C(=O)N1CCN(c2ccncc2Cl)CC1 | 4 |
| CCN(CC)C(=O)[C@@H]1C[C@@H](n2cc(-c3ccccn3)nn2)CN1 | 38.67 |
| COc1cccc(CN2CCCC3(CCN(C(=O)c4ccco4)C3)C2)c1 (stereo not given) | 8.37 |
| CN1[C@@H](C(=O)NCC2CC2)C[C@H]2CN(Cc3ccsc3)C[C@H]21 | 1.29 |
| CN1CC(=O)N(c2ccsc2)CC12CCN(C(=O)c1ccc[nH]1)C2 (stereo not given) | 53.98 |
| O=C(NCC1OCCc2cn(CC3CCOCC3)nc21)c1ccncc1 (stereo not given) | 56.71 |
| COCCN1C(=O)CC[C@@H]2[C@H]1CCN2Cc1ccc(C)s1 | 10.17 |

| SMILES | INHIBITION [%] |
| --- | --- |
| CCc1cc(NCCNC(C)=O)nc(N2CCCC2)n1 | -36.65 |
| CCOc1ccccc1CC(=O)N1C[C@@H](C(=O)O)[C@H](c2ccncc2)C1 | -36.68 |
| Cc1nc(C)c(S(=O)(=O)NC(=O)c2ccoc2)s1 | 44.86 |
| COCCO[C@H]1CCN(C(=O)c2cc(C)on2)[C@H]1Cc1ccccc1 | 62.46 |
| CCNC(=O)C(C)NC(=O)Nc1ccccc1SC(F)(F)F (stereo not given) | -16.18 |
| COCCC1(CNC(=O)Nc2ccnc(C)c2)CCCC1 | -37.69 |
| Cc1nc(CN2CCCn3c(nc(Cn4cncn4)cc3=O)C2)cs1 | 37.6 |
| CCCN1CCN(Cc2cccc(OC)c2)[C@H]2CS(=O)(=O)C[C@H]21 | 37.76 |
| COc1ccccc1OCCCc1cncc(C(N)=O)c1 | -69.92 |
| Cc1c(C(C)NC2CCCC2)cnn1-c1ccc(F)cc1F (stereo not given) | 12.43 |
| Cc1noc(CNc2ccccc2C(=O)N2CCCC(O)C2)n1 (stereo not given) | 74.11 |
| COc1ccc(F)cc1CN(CC(N)=O)C(C)C | -21.69 |
| COCC(=O)N1CC2(CCN(c3ccccc3)C2)C1 | -31.82 |
| COc1cccc(OC2CN(C(=O)C3CCCN(C(=O)N(C)C)C3)C2)c1 (stereo not given) | 52.6 |
| Cc1nc(C(C)C)ncc1C(=O)N1CCc2c(nc(N(C)C)[nH]c2=O)C1 | 55.36 |
| COCCS(=O)(=O)NC(C)c1ccc(-n2nc(C)cc2C)cc1 (stereo not given) | -25.82 |
| Cc1nc(SC2CCN(c3sccc3C#N)C2=O)oc1C (stereo not given) | 32.26 |
| CCC(=O)CNC(=O)CCn1nc2ccccn2c1=O | -12.95 |
| CN(CCCOc1ccccc1Cl)C(=O)CN1C(=O)CCNC1=O | 27.67 |
| O=C(O)c1cc(NS(=O)(=O)c2cccc(Cl)c2F)ccc1Cl | 36.65 |
| O=S(=O)(C1CC1)N1CCCn2nnc(Cn3cccc3)c2C1 | 23.81 |
| OCCOCCNCC1(c2ccc(F)cc2)CCOC1 (stereo not given) | -18.52 |
